Inhibition data for 89 compounds are collected here from PubChem BioAssay AID602244 (Sanford-Burnham Center for Chemical Genomics, 2012).

Screen size: about 360,000 compounds; about 1,300 (0.36%) were called active. Cut-off read from the data, not from the text of the source: active = inhibition above about 34% (passing the limit was not always enough); inactive = the rest. The full list was thinned out, with actives kept by preference.

Sequence of C-X-C chemokine receptor type 6 (Homo sapiens) (O00574 whole entry, looked up): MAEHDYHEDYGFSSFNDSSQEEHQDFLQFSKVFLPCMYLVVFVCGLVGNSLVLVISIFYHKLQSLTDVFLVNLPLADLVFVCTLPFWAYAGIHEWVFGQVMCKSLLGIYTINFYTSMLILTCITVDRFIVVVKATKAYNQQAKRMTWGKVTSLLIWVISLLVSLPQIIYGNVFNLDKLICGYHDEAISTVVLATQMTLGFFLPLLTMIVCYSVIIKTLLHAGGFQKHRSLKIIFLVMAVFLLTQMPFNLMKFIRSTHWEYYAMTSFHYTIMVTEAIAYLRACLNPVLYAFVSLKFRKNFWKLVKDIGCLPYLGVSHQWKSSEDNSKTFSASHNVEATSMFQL

The test has as its target C-X-C chemokine receptor type 6 (Homo sapiens) (UniProt O00574). As to the kind of experiment: CXCR6 receptor inhibitors, primary screen, cell-based, beta-arrestin, luminescence, CHO-K1 PathHunter, 1536-well (AID 602244).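 Note: antagonist mode with CXCL16 agonist at 10 nM final; 0% = 10 nM CXCL16 with DMSO and 100% = unstimulated wells without agonist.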 Conditions: at 20 µM, stronger effect = higher value.
Usually inhibition stands for the change of the read-out against control, counted positive when it falls. Take `CC(C)N=C1CCCC1C(=S)SSC(=S)C1CCCC1=NC(C)C` (centres undefined): the inhibition is 78.9% (active). Under `COc1cccc(CN(C)CC2CCCN(CCc3ccc(Cl)cc3)C2)c1OC` (centres undefined) stands 3.7% (inactive); under `COc1cccc(NC(=O)C(=O)c2cn(CC(=O)N3CCOCC3)c3ccccc23)c1`, 6% (inactive); under `CCCNC(=O)c1onc(CSc2ccc(F)cc2)c1C(=O)NC(C)C`, 2.3% (inactive).

`CCN(CC)CCn1c(N)c(S(=O)(=O)c2ccccc2)c2nc3ccccc3nc21`: the inhibition is 45.9% (active). On to `CSCCC(NC(=O)COc1ccccc1)C(=O)OCCOc1ccc(Br)cc1` (centres undefined), for which the inhibition is 2.8% (inactive). Under `O=C(COc1cccc2c1CCNC2=O)NC1CCCCC1` stands -2.3% (inactive). Under `CCCCNC(=S)N/N=C1\CCCCc2ccccc21` stands 37.6% (active); under `CCN(CC)CCn1c(/N=C/c2cc(Br)ccc2O)nc2ccccc21`, 0.9% (inactive); under `COc1ccc(S(=O)(=O)N(C)CC(=O)N2CCCC2)cc1Cl`, -1.8% (inactive).

Take `CCCCc1nc2cc(C(=O)N3CCCCC3CCO)ccc2o1` (centres undefined): the inhibition was 4% (inactive). The figure for `Cn1cccc1C(=O)NC(=O)COC(=O)Cc1coc2ccc3ccccc3c12` is -1.2% (inactive).

Take `O=C1C=CC(=O)N1c1ccc(N2CCCCC2)cc1`: the inhibition was 74.7% (active). Under `NC(=O)c1ccc(N2CCCC2)nc1` stands 1% (inactive); under `CCN(CC)P(=O)(/C(Cl)=C\Nc1c(C)n(C)n(-c2ccccc2)c1=O)N(CC)CC`, 9.1% (inactive); under `CC[C@@H]1Cc2cc(O)ccc2C2=C1c1ccc(O)cc1C[C@H]2CC`, -3.2% (inactive). Under `O=C1/C(=C\c2ccc([N+](=O)[O-])cc2)CS(=O)(=O)C/C1=C/c1ccc([N+](=O)[O-])cc1` stands 96.9% (active); under `COc1ccc(C(C)(NC(C)=O)c2nc(-c3ccc(S(C)(=O)=O)cc3)cs2)cc1` (centres undefined), 1.5% (inactive); under `COC(=O)c1cc(OC)c(OC)cc1NC(=O)C1CCCO1` (centres undefined), 0.8% (inactive). The figure for `CCCC1CCC(=NNC(=S)NCCc2ccccc2)CC1` (centres undefined) is 40% (active); for `CC1Cn2c(nnc2-c2cccs2)S1` (centres undefined) it is -1.1% (inactive); for `CC(=O)Nc1ccc(S(=O)(=O)NCC2CCC(C(=O)NCCc3ccccc3)CC2)cc1` (centres undefined) it is 6.1% (inactive). As for `COc1ccccc1OCCNC(=O)c1cc([N+](=O)[O-])cc([N+](=O)[O-])c1`, the inhibition was -9.6% (inactive).

Turning to `COc1cccc(NC(=O)Cn2c3ccc(F)cc3c3nc4n(c(=O)c32)CCS4)c1`, the inhibition was 4.8% (inactive).

Regarding `CCCCN(C)CCNC(=O)CSCc1ccc(C)cc1`, the inhibition was 2.3% (inactive).

Regarding `CSCCC(NC(=O)COc1ccccc1)C(=O)OCC(=O)c1cc2ccccc2o1` (centres undefined), the inhibition was 37.7% (active). The figure for `CCCCc1ccc(S(=O)(=O)NC(=O)C2(C)CCN2C(=O)c2ccccc2)cc1` (centres undefined) is 7.2% (inactive); for `CCC(=O)Nc1c(S(=O)(=O)c2ccccc2)c2nc3ccccc3nc2n1Cc1ccccc1` it is -4.6% (inactive); for `O=[N+]([O-])c1ccccc1N/N=C1\CCc2ccccc21` it is 2.8% (inactive). Under `c1ccc(-n2cccc2)c(N2CCCCC2)c1` stands -7.4% (inactive); under `COc1cccc(CC(=NO)c2cccc(OC)c2)c1`, 7.2% (inactive); under `O=C1CCCN1C(=O)COc1ccc([N+](=O)[O-])cc1`, -0.7% (inactive).

Consider `CC1CCN(S(=O)(=O)c2ccc3c(ccn3CC(=O)O)c2)CC1`, for which the inhibition was 7.6% (inactive). On to `CCOC(=O)N1CCC(Nc2c(NCCCN3CCN(CC)CC3)c(=O)c2=O)CC1`, for which the inhibition was 8.9% (inactive). Regarding `CCN(CC)Cc1csc2ccc(Br)cc12`, the inhibition was 5.6% (inactive). The figure for `C/C(=N\NS(=O)(=O)c1ccc(Cl)cc1)c1ccc(NC(=O)c2ccco2)cc1` is 0.1% (inactive). Under `Cc1cc(C)nc(S/C=C/C(=O)c2ccccc2)n1` stands 46.1% (active); under `CCO[C@H]1OC(C(=O)N2CCN(Cc3ccccc3)CC2)=C[C@@H](c2cn(C(C)=O)c3ccccc23)[C@@H]1CCCO`, -0.6% (inactive); under `CC(CC(=O)Nc1ccc(F)cc1F)S(=O)(=O)c1ccc2c(c1)NC(=O)CO2` (centres undefined), 6.2% (inactive).

Take `Nc1nnc(C2CCCC2)s1`: the inhibition is -3.7% (inactive).

On to `CCOc1ccc(CN2CCC(n3nccc3NC(=O)C3CC3)CC2)cc1CO`, for which the inhibition is 3.8% (inactive). Take `COc1ccc(NC(=O)/C(Cl)=C(/Cl)S(=O)Cc2ccc(C)cc2)cn1` (centres undefined): the inhibition was 94.9% (active). The figure for `CCCNC(=O)C1(C)CCN(C(=O)c2cc(F)ccc2C)C1` (centres undefined) is 0.9% (inactive); for `Cc1ccc(/C=N/NC(=O)CSc2nc3ccccc3o2)cc1` it is -6.5% (inactive). As to `COc1cc(NC(=O)C2CCN(c3cnccn3)CC2)cc(OC)c1`, the inhibition was -10.3% (inactive).

Consider `CSCCC(NC(=O)COc1ccccc1)C(=O)OCc1ccc(Cl)cc1` (centres undefined), for which the inhibition is 2.7% (inactive). Consider `O=[N+]([O-])c1c(NCCO)cc(Sc2nc3ccccc3s2)c2nonc12`, for which the inhibition is 94.3% (active). Under `CC(=O)N/C(=C\c1ccc(F)cc1)C(=O)NC(Cc1ccccc1)C(=O)O` (centres undefined) stands 1.6% (inactive). Under `COc1ccc(C2NC(=O)C(=O)/C2=C(\O)c2ccc(Cl)cc2)cc1OC` (centres undefined) stands 0.4% (inactive); under `CCC(=O)OCCNc1nc(-c2ccccc2)nc2ccccc12`, 40.8% (active); under `CC(=O)N1CCc2c(sc(NC(=O)CCS(=O)(=O)c3ccc(C)cc3)c2C(N)=O)C1`, 8.6% (inactive).

As for `Cc1ccc(C(=O)CNc2ccc(F)cc2)cc1`, the inhibition was 46.4% (active). In the case of `CC(=O)/C(=N\Nc1ccc(Cl)cc1Cl)Sc1cccc2cccnc12`, the inhibition was 46.4% (active). Under `Nc1nc2c(ncn2[C@@H]2O[C@H](CNCc3ccc(OCCCN4CCOCC4)cc3)[C@@H](O)[C@H]2O)c(=O)[nH]1` stands -4.2% (inactive); under `CCN(CC)CCN1C(=O)C2C(C(=O)Nc3ccc(Br)cc3)C3C=CC2(O3)C1C(=O)NC1CCCCC1` (centres undefined), 7.8% (inactive). The figure for `O=C1c2ccccc2NC(c2ccccc2O)N1NS(=O)(=O)c1ccccc1` (centres undefined) is -0.7% (inactive); for `CC(=O)N1Cc2ccccc2CC1C(=O)O` (centres undefined) it is 8% (inactive); for `Cc1ccc(CCNC(=O)C2CCN(S(=O)(=O)N3CCCC3)CC2)cc1` it is 0.7% (inactive). Under `C/C(=N\NC(=S)NCc1ccccc1)C1CCCCC1` stands 21.2% (inactive); under `O=C(COc1nsnc1N1CCOCC1)Nc1ccccc1Cl`, -3.6% (inactive). Take `CN(O)C(=S)c1ccccc1`: the inhibition is 73.3% (active). The figure for `O=C(NCc1ccccc1)C1c2ccccc2OCC(=O)N1CCCN1CCOCC1` (centres undefined) is 3.7% (inactive); for `CCCCS(=O)c1snnc1C` (centres undefined) it is -4.7% (inactive); for `Cc1cc(F)ccc1NC(=S)NCCc1ccccc1` it is -0.7% (inactive). With `Cc1cc(OCCOc2cccc3cccnc23)c(C)cc1Cl`, the inhibition is -1.8% (inactive). Under `CC(C)CCNC(=O)c1cccnc1Sc1ccccc1` stands -0.4% (inactive); under `COCCCNC(=S)NC(=O)c1ccc([N+](=O)[O-])cc1`, 75% (active). The figure for `COc1ccc(NC(=O)C2Cc3c(-c4ccc5c(c4)OCO5)ccnc3O2)cn1` (centres undefined) is -3.9% (inactive); for `CN1CCC(N(C)S(=O)(=O)c2ccc(NC(=O)c3cccc(C#N)c3)cc2)CC1` it is -0.9% (inactive); for `O=C1CCC(=O)N1CCC(=O)N(C(=O)NC1CCCCC1)C1CCCCC1` it is 0% (inactive). Under `CC1(C)OC(=O)C2=C(C[C@@H](C3CCCCC3)O[C@@H]2c2ccc(Cl)cc2)O1` stands 8.1% (inactive); under `OCCC1CN(Cc2cccc(OC3CCCC3)c2)CCN1Cc1ccsc1` (centres undefined), 4.2% (inactive); under `O=C1Nc2ccc(Br)cc2/C1=N/N=C/C1=C(N2CCOCC2)C(=C\c2ccccc2)/CC1`, 41.2% (active). In the case of `COCCC(=O)N1CCC(Oc2ccc(C(=O)NCc3ccon3)cc2)CC1`, the inhibition is 6.3% (inactive). With `CCOC(=O)C(=Cc1ccccc1)C(=O)c1ccccc1`, the inhibition was 24% (inactive).

Take `COc1ccc(C[C@H]2CN3C(=NC[C@H]3C)N2CCNC(=O)CCC2CCCCC2)cc1`: the inhibition is 5.3% (inactive). For `CC(=O)Nc1cc(-c2ccc(N3CCN(C)CC3)cc2)cn2c(-c3cccc(C(=O)N(C)C)c3)cnc12`, the inhibition was -6.6% (inactive). The figure for `CC1CCC(NS(=O)(=O)c2ccc3c(c2)CC(=O)N3)CC1` (centres undefined) is -9.8% (inactive). The figure for `O=c1ccc2c(-c3ccccc3S(=O)(=O)O)c3ccc(O)c(O)c3oc-2c1O` is 47.9% (active).

As for `Cc1ccc(NC(=O)CCC(=O)c2ccc(Br)cc2)cc1`, the inhibition was -2.1% (inactive).

On to `CC(=NNC(=S)N1CCCCCC1)c1ccccn1`, for which the inhibition is 19.5% (inactive). The figure for `C/C(=N/NC(=O)CCc1ccccc1)c1ccco1` is -3.6% (inactive); for `Cc1ccc(OCCCCc2c(C)n[nH]c2C)cc1` it is -0.7% (inactive).

`O=C(NN1CCOCC1)c1cccc(F)c1`: the inhibition is 0.7% (inactive).

Consider `CCOCCCN1C(=O)C2C(C(=O)Nc3ccc(OCC)cc3)C3C=CC2(O3)C1C(=O)NC1CCCCC1` (centres undefined), for which the inhibition is 74.4% (active). The figure for `CCc1nn(-c2cc(Oc3cccc4ccccc34)nc(-c3ccccc3)n2)c(N)c1C#N` is 0.4% (inactive). Under `NC(=O)C1(Nc2ccc([N+](=O)[O-])cc2)CCCC1` stands 1.8% (inactive); under `COc1ccc(CNC(=O)[C@@H]2CC=C[C@@H]3CCN(C4CC4)C(=O)[C@@H]32)cc1`, -0.1% (inactive); under `Cc1c(NC(=O)C(C)Oc2cccc(Cl)c2)c(=O)n(-c2ccccc2)n1C` (centres undefined), -5% (inactive).
